PubChem BioAssay

Assay: S. cerevisiae growth modulation with rapamycin, primary screen, strain BY4716, OD600, 96 h (AID 1091); note: test concentration not given here
Settings: higher = more signal, called active from +8 up or from −8 down

z-score, inactive:
CCOC(=O)C[C@H]1[C@H](OC(=O)Cc2ccc3c(c2)OCO3)[C@@H](NC(=O)c2ccc3ccccc3c2)c2cc(OCCCO)ccc2N1C(=O)Cc1ccc(OC)cc1 0.227
O=C(NCc1ccccc1)c1ccc(Br)cc1[N+](=O)[O-] -0.778
CC(C)(C)OC(=O)CC[C@]1(C(=O)N2CCCCC2)N=C(c2ccc(OCCCO)cc2)O[C@H]1c1ccccc1 -1.07
C=CCNC(=O)[C@@H]1[C@H]2C(=O)O[C@H](c3ccccc3)[C@H](c3ccccc3)N2[C@H](c2ccc(OCCO)cc2)[C@@]12C(=O)N(C(=O)OCCOC)c1ccc(C#CC3(O)CCCCCC3)cc12 3.24
CCCC=C(CCC)[C@@H](NS(=O)(=O)c1ccc(C(F)(F)F)cc1)c1ccc(-c2ccccc2)cc1 -0.1
NC(=O)NCC#Cc1ccc2c(c1)[C@]1(C(=O)N2)[C@H](C(=O)N2CCCCCCC2)[C@H]2C(=O)O[C@H](c3ccccc3)[C@H](c3ccccc3)N2[C@@H]1c1ccccc1OCCO 1
C=C[C@H](OC)[C@@H](OC(=O)Nc1ccc(SC)cc1)c1ccc(O)c(F)c1 0.887
CO[C@H]1COC(=O)CC=C[C@H](C)COC(=O)[C@@H](OCc2ccccc2)C=C[C@@H]1C -0.993
CC(C)C[C@@H]1NC(=O)[C@H]2C[C@@H](C(=O)NCCCCCC[N+](C)(C)C)[C@@H](c3ccc(O)cc3)N2C1=O 0.109
CO[C@H]1COC(=O)[C@@H](C)NC(=O)CC=C[C@@H](C)[C@H](OC)COC(=O)CC=C[C@@H]1C -1.67
